# PLC-gamma1 inh = PLC-gamma1 (human) inhibition, primary screen | P19174 | purified PLC-gamma1, fluorogenic substrate, fluorescence | inhibition, % at 12.2 µM | 0.84% of 370,000 active; in the data active = inhibition above about 9.5%
# Target sequence (P19174 whole entry, looked up): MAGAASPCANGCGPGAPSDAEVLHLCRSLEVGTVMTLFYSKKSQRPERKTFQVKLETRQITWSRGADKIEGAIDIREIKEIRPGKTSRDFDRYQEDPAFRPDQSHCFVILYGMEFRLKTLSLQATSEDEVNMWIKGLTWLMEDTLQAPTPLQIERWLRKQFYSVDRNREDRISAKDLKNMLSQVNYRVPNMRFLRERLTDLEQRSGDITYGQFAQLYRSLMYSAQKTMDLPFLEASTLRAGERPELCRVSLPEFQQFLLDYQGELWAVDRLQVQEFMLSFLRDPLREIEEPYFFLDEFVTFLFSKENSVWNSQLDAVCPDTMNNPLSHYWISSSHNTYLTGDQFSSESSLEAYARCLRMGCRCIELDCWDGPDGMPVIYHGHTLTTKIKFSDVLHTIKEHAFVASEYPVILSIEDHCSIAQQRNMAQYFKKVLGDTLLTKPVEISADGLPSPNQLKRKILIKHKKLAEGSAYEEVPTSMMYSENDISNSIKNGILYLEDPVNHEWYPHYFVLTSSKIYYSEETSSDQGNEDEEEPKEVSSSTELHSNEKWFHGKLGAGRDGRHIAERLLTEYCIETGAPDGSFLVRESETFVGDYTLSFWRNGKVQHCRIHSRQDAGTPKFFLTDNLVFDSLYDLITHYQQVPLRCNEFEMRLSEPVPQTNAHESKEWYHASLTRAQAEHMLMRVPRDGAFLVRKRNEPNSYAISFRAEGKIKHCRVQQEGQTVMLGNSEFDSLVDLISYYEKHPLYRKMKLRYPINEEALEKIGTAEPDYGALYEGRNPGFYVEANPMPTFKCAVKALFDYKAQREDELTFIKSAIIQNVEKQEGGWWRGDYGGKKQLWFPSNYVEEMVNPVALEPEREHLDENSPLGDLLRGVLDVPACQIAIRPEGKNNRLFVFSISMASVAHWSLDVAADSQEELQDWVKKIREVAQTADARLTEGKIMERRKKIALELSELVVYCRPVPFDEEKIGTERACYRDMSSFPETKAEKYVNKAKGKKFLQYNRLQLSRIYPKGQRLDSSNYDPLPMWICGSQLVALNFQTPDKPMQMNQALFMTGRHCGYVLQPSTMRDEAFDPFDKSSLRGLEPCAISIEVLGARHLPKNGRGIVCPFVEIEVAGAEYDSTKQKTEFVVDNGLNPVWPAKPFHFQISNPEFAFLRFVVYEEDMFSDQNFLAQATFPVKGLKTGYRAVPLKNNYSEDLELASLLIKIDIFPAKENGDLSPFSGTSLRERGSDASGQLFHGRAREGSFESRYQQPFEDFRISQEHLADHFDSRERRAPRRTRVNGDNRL
# PLCb3 inh = blocks human PLC-beta3 enzyme activity. Purified PLC-beta3, fluorogenic substrate, fluorescence. Q01970. 0.18% of 370,000 active. AID 720704. inhibition, % at 12.2 µM;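 also: 0% = median of compound wells on plate and 100% = full blocker control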
# GC-B act = GC-B (human) receptor activation; P20594; HEK293-GC-B cells, CNP EC30, cGMP TR-FRET; 0% at EC30 CNP, 100% saturating CNP; activation, % at 10 µM; 0.11% of 370,000 active;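 active = activation at 10 µM reaching about 35% in either raw or pattern-adjusted values, limit read from the data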
# NPR1 activator = GC-A (human) enzyme activation; AID 1671463; activation, % at 10 µM; P16066; HEK293 GC-A cells, cGMP TR-FRET, EC30 ANP; 0% at EC30 ANP, 100% saturating ANP; 0.14% of 370,000 active; in the data active = activation above about 40%
# PLCgamma1 ctr = counter-screen for PLC-beta3 inhibitors: inhibitors of human PLC-gamma1; shares compounds with PLC-gamma1 inh; purified PLC-gamma1, fluorogenic substrate, fluorescence; inhibition, % at 12.3 µM; 3.1% of 3,300 active; AID 743258; in the data active = inhibition above about 9.5%
# PLCbeta3 conf = human PLC-beta3 inhibition, confirmation. purified PLC-beta3, fluorogenic substrate fluorescence. shares compounds with PLC-gamma1 inh. inhibition, % at 12.3 µM. AID 743261. 1% of 3,300 active
# Starred values were filed as active, the others as inactive; · = not tested or not shown. Hits are enriched below; roughly 1.2% of the tested compounds scored in any of these assays. Rule as the data show it, unless noted: active = inhibition above about 11%; inactive = the rest.
SMILES,PLC-gamma1 inh,PLCb3 inh,GC-B act,NPR1 activator,PLCgamma1 ctr,PLCbeta3 conf
CC1CCN(CCOCCOc2ccc(Cl)cc2Br)CC1,5,6,-5,-3,·,·
Nc1nc(Sc2ccc([N+](=O)[O-])cc2[N+](=O)[O-])n[nH]1,9.5*,-1,0,2,4,3
COc1ccc(C(CNC(=O)c2cc3ccccc3o2)N2CCCCC2)cc1 (stereo not drawn),2,7,-7,-7,·,·
C[C@@H]1CN([C@H](C)CO)C(=O)CCCn2nncc2CO[C@H]1CN(C)C(=O)Nc1cccc(Oc2ccccn2)c1,9.7*,1,4,2,-2,1
Nc1ccccc1OCCOCCOCCOc1ccccc1N,7,3,-6,0,·,·
CC1=C(C(=O)OC(C)C)C(c2cccc([N+](=O)[O-])c2)n2c(cc(=O)[nH]c2=S)N1 (stereo not drawn),9.7*,3,4,1,-2,0
O=C(O)C1CCCCC1C(=O)Nc1cc(Cl)ccc1Cl (stereo not drawn),1,1,5,-1,·,·
COc1ccc(-c2nc(-c3ccccc3)c(-c3cc([N+](=O)[O-])ccc3C)[nH]2)cc1O,0,3,-20,-12,·,·
Cc1ccc([N+](=O)[O-])cc1-c1[nH]c(-c2ccc(O)c(O)c2)nc1-c1ccccc1,9.7*,7,-25,-45,4,7
CCCCOC(=O)n1c(=O)oc2cc(S(=O)(=O)N3CCCCC3)ccc21,11*,1,0,1,-3,-1
COc1ccccc1CNC(=O)C1CCCC1,0,-4,4,-6,·,·
COc1ccc(N(CC(=O)Nc2cc(Cl)ccc2C)S(=O)(=O)c2c(C)n[nH]c2C)cc1,13*,-3,-3,1,3,4
O=C(O)C1CCCCC1C(=O)Nc1cc(C(F)(F)F)ccc1Cl (stereo not drawn),10.0*,-4,3,-4,-3,-6
COc1ccc(C(CNC(=O)c2cc3ccccc3o2)N2CCCC2)cc1 (stereo not drawn),11*,-12,-1,-13,-8,-4
CC(C)(OC(=O)c1cccs1)c1cc2ccccc2c(=O)o1,6,2,-5,-4,·,·
O=C(NC1CCCCC1)c1cc(S(=O)(=O)N2CCOCC2)ccc1Cl,7,0,1,-4,·,·
COc1cc(NC(=O)COC(=O)CC2CC3CCC2C3)cc(OC)c1 (stereo not drawn),2,-2,-3,4,·,·
COc1ccc(NC(=O)CN2CCC(C(N)=O)CC2)cc1,1,6,3,0,·,·
O=C(c1cccc(S(=O)(=O)N2CCCCCC2)c1)N1CCN(c2ccccc2F)CC1,7,-3,0,-3,·,·
CCN(C(=O)COC(=O)c1ccc(C=O)cc1)c1c(N)n(Cc2ccccc2)c(=O)[nH]c1=O,19*,-24,-1,-2,0,-13
CC(OC(=O)c1cccc(S(=O)(=O)N2CCCCC2)c1)C(=O)NCC1CCCCC1 (stereo not drawn),9.9*,0,4,2,4,3
CCOC(=O)C(NC(=O)c1ccc(OC)cc1)(N1CCOCC1)C(F)(F)F (stereo not drawn),5,5,6,2,·,·
CCOc1ccc(C(=O)NCCCN2CCOCC2)cc1OCC,-2,-3,-2,3,·,·
Cc1ccc(C)c2[nH]c(=O)c(CN(CCN3CCCC3)C(=O)Nc3ccc(F)cc3)cc12,-10,-12,-9,0,·,·
O=C(CS(=O)c1ccc(F)cc1)Nc1ccccc1Cl (stereo not drawn),10.0*,2,2,6,6,-5
SMILES,PLC-gamma1 inh,PLCb3 inh,GC-B act,NPR1 activator,PLCgamma1 ctr,PLCbeta3 conf
COc1ccccc1NC(=O)/C=C\C(=O)O,2,2,3,0,·,·
Cc1ccnc(Sc2ccc([N+](=O)[O-])cc2[N+](=O)[O-])n1,6,6,-9,-2,·,·
O=C(CCC(=O)c1ccc(-c2ccccc2)cc1)Nc1cccnc1,1,-6,-8,-4,·,·
COC(=O)n1c(=O)oc2ccc(S(=O)(=O)N3CCCCC3)cc21,3,-28,0,0,·,·
COc1ccc(-n2c(C)cc(/C=C3/SC(=S)N(C)C3=O)c2C)cc1,11*,-3,-4,-4,-23,-19
COc1ccccc1OCCN1CSC(=S)N(C)C1,0,3,5,-1,·,·
O=C(Nc1cccc(Cl)c1)Nc1cc(S(=O)(=O)N2CCOCC2)ccc1N1CCCC1,11*,0,4,7,-11,-6
COC(=O)c1ccc(NC(=O)CN2CCN(c3ccccn3)CC2)cc1,9.9*,-87,-2,0,-4,-3
O=C(c1cccc(S(=O)(=O)N2CCCC2)c1)N1CCCc2ccccc21,3,2,5,-5,·,·
COc1ccc(NC(=O)CSc2nnc3ccc(-c4ccccn4)nn23)c(OC)c1,2,-1,1,-2,·,·
CN(C)S(=O)(=O)c1ccc(NC(=O)COC(=O)CC2CC3CCC2C3)cc1 (stereo not drawn),9.8*,3,2,-3,-7,-3
Cc1ccc(S(=O)(=O)CC(CN2CCOCC2)N2CCOCC2)cc1 (stereo not drawn),3,1,3,-3,·,·
Cc1cccc(Nc2nnc(SCC(=O)Nc3ccccc3[N+](=O)[O-])s2)c1,3,0,-1,-11,·,·
C#CCN(C[C@@H]1[C@@H](OC(=O)NC2CCCC2)[C@@H](OC(=O)NC2CCCC2)CN(C(=O)OC(C)C)N1C(=O)OC(C)C)S(=O)(=O)c1ccc(C)cc1,11*,0,-1,0,-6,-7
CS(=O)(=O)N(CC(=O)Nc1ccccc1C(=O)N1CCCC1)c1ccc2c(c1)OCO2,9.6*,3,2,-1,8,0
CCOC(=O)N/N=C/c1ccc(Oc2ccccc2)cc1,9.6*,9,-4,4,6,10
c1coc(-c2nnc3sc(Cc4cccs4)nn23)c1,20*,-10,-2,2,-6,-5
Cc1ccccc1C(=O)NCCCc1ccccc1,11*,3,-2,2,0,-2
CCOC(=O)c1ccc(NC(=O)CSc2nc(SC)ns2)cc1,2,2,0,-3,·,·
COc1cc(-c2ccc(NC(=O)CN3CCC(C)CC3)c(OC)c2)ccc1NC(=O)CN1CCC(C)CC1,10*,6,5,2,-5,-7
Clc1cc(Br)ccc1OCCOCCN1CCCC1,2,-1,-2,-2,·,·
COc1ccc(C(=O)N2CCCC(c3cc(C(=O)NCc4ccc(F)cc4)no3)C2)cc1 (stereo not drawn),9.7*,6,-2,-4,-7,-1
O=C(NNC(=O)c1ccncc1)Nc1ccc(N=Nc2ccccc2)cc1,12*,0,0,6,7,9
CCOC(=O)Cc1csc(NC(=O)COc2ccccc2)n1,11*,6,4,-1,-4,0
O=C(Nc1nc(COc2ccccc2)cs1)C12CC3CC(CC(C3)C1)C2,9,11*,-5,-3,8,9
COc1ccc(NC(=O)C2CC(=O)OC2c2ccccc2)cc1 (stereo not drawn),10*,6,4,1,-5,-1

# Source: PubChem
